Experiment [1] is described as follows: small molecules captured by biotinylated probe aFSTL3 – biochemical, small-molecule microarray, fluorescence 635/667, stem cell growth factor project, primary screen (AID 1064).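 Also: measures binding of the biotinylated anti-FSTL3 antibody to printed compounds.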 The note with it: higher = more signal.
Experiment [2] is described as follows: binders from COS7 lysate, DM2A8 probe, primary screen, torsin A project, cell lysate, small-molecule microarray, fluorescence 635/667 (AID 1065). The note with it: higher = more signal, COS7 lysate expressing mutant human TOR1A.
Experiment [3] is described as follows: small molecules captured by biotinylated probe aFGF2 – biochemical, small-molecule microarray, fluorescence 635/667, stem cell growth factor project, primary screen (AID 1067).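 Also: measures binding of biotinylated aFGF2 protein to printed compounds on slides; z-score merges feature fluorescence and signal-to-noise across triplicate slides.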 The note with it: higher = more signal.
Experiment [4] is described as follows: small molecules captured by biotinylated probe aFGF10 – biochemical, small-molecule microarray, fluorescence 635/667, stem cell growth factor project, primary screen (AID 1071).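 Also: score merges 667 nm spot intensity and signal to noise from triplicate slides.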 The note with it: higher = more signal.
Experiment [5] has as its target Neurogenic locus notch homolog protein 2 (Homo sapiens) (UniProt Q04721). Kind of experiment: small molecules binding Notch2 protein – biochemical, small-molecule microarray, 635 nm fluorescence, stem cell growth factors, primary screen (AID 1073). The note with it: higher = more signal.
Experiment [6] has as its target Pro-neuregulin-1, membrane-bound isoform (Homo sapiens) (UniProt Q02297). The experiment is described as follows: small molecules binding neuregulin-1 protein – biochemical, small-molecule microarray, fluorescence 635/667, psychiatric disease protein project, primary screen (AID 1075).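 Also: score combines 667 nm spot fluorescence with signal to noise.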 The note with it: NRG1 binding, 635 nm fluorescence, higher = more signal.
Experiment [7] concerns Neuregulin-1 EGF-like domain. Kind of experiment: small molecules binding NRG1 EGF domain – biochemical, small-molecule microarray, 635 nm fluorescence, primary screen (AID 1081).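 Also: binding of the protein to compounds printed on small-molecule microarray slides.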 The note with it: higher = more signal.
Experiment [8] can be described thus: FRG1 expression reporter modulators in myotubes – cell-based, C2C12 myotubes, firefly/Renilla luciferase, luminescence, FRG1 inhibition for FSHD, primary screen (AID 1084). The note with it: FRG1 promoter luciferase, higher = more signal, called active from +8 up or from −8 down.
The nature of experiment [9]: small molecules captured by biotinylated probe aFST – biochemical, small-molecule microarray, fluorescence 635/667, stem cell growth factor project, primary screen (AID 1086).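 Also: score merges 667 nm fluorescence with signal-to-noise of each printed compound spot.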 The note with it: higher = more signal.
Experiment [10] is described as follows: binders of probe aHhip on microarray, primary screen, stem cell growth factor project, biochemical, small-molecule microarray, fluorescence 635/667 (AID 1087).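 Also: score merges spot fluorescence at 667nm with spot signal to noise ratio.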 The note with it: higher = more signal.
For experiment [11], the system named is PRMT1 (protein arginine N-methyltransferase 1). Kind of experiment: small molecules binding arginine methyltransferase PRMT1 – biochemical, small-molecule microarray, 635 nm fluorescence, primary screen (AID 1088).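 Also: binding of Prmt1 protein to compounds spotted on small-molecule microarray slides.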 The note with it: higher = more signal.
A short description of experiment [12]: growth effects on S. cerevisiae YJM789 – YJM789 clinical isolate, OD600, 24 h, basal, primary screen (AID 1089).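 Also: growth of clinical yeast isolate S. cerevisiae YJM 789 seeded 1000 cells per well; test concentration not given here.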 The note with it: higher = more signal, called active from +8 up or from −8 down.
Experiment [13] is described as follows: S. pombe growth modifiers, basal conditions – strain 972, OD600, 24 h, no modulator, primary screen (AID 1090).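 Also: basal condition with compound alone and no growth modifier present; test concentration not given here.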 The note with it: S. pombe 972 growth, higher = more signal, called active from +8 up or from −8 down.
Experiment [14] is described as follows: budding yeast growth modifiers under rapamycin – strain BY4716, OD600, 96 h, primary screen (AID 1091). Also: test concentration not given here. The note with it: S. cerevisiae BY4716 + rapamycin, higher = more signal, called active from +8 up or from −8 down.
In experiment [15] the target is Torsin-1A-interacting protein 2 (Homo sapiens) (UniProt Q8NFQ8). The experiment is described as follows: small molecules binding lysate-expressed LULL1 – cell lysate, human LULL1 lysate, 635/667 nm fluorescence, primary screen (AID 1092).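 Also: score merges per-feature 667 nm fluorescence with signal-to-noise.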 The note with it: small-molecule microarray, hLULL1 lysate binding, 635 nm fluorescence; higher = more signal.
Experiment [16] is described as follows: optical density change of DRC41 E. coli – strain DRC41, OD650, 24 h, E. coli filamentation project, primary screen (AID 1093).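 Also: MC1000 strain lacking acrAB efflux and sulA so SOS filamentation is blocked; test concentration not given here.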 The note with it: E. coli DRC41 growth, higher = more signal, called active from +8 up or from −8 down.
A short description of experiment [17]: probe aLefty2 binding to arrayed compounds – biochemical, biotinylated probe, 635/667 nm fluorescence, primary screen (AID 1094).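 Also: score merges spot fluorescence near 667 nm with spot signal-to-noise ratio.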 The note with it: small-molecule microarray, higher = more signal.
Experiment [18] deals with Noggin (protein binding on small-molecule microarray). Kind of experiment: small molecules binding Noggin protein – biochemical, 635/667 nm fluorescence, primary screen (AID 1095).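 Also: score merges 667 nm feature fluorescence with signal to noise over triplicate slides.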 The note with it: 635 nm fluorescence, higher = more signal.
The target of experiment [19] is Neurogenic locus notch homolog protein 3 (Homo sapiens) (UniProt Q9UM47). The experiment is described as follows: small molecules binding NOTCH3 protein – biochemical, 635/667 nm fluorescence, primary screen (AID 1096). The note with it: small-molecule microarray, 635 nm fluorescence, higher = more signal.
Experiment [20] can be described thus: probe aEGFR binding to arrayed compounds – biochemical, biotinylated probe, 635/667 nm fluorescence, primary screen (AID 1097).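 Also: probe is a biotinylated anti-EGFR antibody binding compounds printed on slides; score combines fluorescence near 667 nm and signal to noise of each spot.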 The note with it: small-molecule microarray, higher = more signal.

Experimental findings from PubChem BioAssay are described below.

Structures are written as SMILES. The source made the active and inactive calls.

Chain of Neurogenic locus notch homolog protein 3 (Homo sapiens) (Q9UM47 whole entry, looked up): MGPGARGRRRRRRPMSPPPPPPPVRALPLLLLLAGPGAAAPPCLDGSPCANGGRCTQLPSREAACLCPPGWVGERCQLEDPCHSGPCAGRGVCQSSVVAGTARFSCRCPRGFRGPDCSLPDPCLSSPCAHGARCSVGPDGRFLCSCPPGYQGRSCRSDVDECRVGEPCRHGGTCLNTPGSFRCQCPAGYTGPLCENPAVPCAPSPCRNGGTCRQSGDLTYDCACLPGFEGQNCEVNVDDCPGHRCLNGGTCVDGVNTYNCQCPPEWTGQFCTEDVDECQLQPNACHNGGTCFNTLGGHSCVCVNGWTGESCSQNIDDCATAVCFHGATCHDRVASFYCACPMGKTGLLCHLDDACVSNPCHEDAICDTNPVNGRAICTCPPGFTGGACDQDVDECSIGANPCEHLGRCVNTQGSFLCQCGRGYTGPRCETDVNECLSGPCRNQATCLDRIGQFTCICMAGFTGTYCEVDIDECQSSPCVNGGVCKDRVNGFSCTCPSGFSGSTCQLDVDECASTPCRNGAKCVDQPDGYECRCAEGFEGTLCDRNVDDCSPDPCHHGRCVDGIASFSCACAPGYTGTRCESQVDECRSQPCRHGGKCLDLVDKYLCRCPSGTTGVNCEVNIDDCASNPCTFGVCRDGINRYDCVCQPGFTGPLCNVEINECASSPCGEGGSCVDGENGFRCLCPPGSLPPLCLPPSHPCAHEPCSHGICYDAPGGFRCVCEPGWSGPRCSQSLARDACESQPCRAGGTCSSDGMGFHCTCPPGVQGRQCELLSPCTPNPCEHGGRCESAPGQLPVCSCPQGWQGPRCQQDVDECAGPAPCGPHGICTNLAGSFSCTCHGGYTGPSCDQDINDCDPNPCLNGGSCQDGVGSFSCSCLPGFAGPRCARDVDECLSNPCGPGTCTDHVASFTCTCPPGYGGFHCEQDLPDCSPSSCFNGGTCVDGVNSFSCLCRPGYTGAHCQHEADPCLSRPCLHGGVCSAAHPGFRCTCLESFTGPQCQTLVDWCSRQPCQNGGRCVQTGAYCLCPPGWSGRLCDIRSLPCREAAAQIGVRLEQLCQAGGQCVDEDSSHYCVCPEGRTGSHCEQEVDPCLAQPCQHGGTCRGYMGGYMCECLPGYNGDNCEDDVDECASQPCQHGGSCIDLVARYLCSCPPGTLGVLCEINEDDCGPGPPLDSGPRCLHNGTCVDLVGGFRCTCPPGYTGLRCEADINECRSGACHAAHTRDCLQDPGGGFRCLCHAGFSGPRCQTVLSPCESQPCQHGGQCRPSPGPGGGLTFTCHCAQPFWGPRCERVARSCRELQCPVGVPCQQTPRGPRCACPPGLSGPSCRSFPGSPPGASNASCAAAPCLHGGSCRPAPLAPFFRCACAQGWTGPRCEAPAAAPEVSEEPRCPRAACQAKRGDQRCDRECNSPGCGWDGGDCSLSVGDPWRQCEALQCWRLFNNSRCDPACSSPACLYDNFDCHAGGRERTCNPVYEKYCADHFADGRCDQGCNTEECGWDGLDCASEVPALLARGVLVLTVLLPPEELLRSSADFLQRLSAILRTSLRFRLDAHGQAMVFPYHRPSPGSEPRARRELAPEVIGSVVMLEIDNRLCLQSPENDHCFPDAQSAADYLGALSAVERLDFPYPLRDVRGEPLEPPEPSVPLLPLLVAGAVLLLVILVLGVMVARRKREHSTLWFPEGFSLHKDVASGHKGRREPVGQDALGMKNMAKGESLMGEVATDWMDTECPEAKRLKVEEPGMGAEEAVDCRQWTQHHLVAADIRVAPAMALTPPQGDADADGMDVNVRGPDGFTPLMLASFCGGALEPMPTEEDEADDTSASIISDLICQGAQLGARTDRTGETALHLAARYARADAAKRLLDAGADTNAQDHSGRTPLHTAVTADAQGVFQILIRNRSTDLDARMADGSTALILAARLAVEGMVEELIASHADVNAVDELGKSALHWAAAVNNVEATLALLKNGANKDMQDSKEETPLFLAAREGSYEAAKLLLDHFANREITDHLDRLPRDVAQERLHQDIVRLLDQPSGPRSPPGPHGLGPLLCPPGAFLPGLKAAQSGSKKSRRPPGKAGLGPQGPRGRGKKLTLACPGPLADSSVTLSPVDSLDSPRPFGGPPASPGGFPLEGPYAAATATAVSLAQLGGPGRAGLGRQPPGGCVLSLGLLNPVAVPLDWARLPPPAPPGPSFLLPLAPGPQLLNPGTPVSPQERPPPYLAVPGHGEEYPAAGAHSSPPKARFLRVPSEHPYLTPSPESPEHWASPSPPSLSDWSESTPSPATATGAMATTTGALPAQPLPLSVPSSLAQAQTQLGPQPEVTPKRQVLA
Chain of Pro-neuregulin-1, membrane-bound isoform (Homo sapiens) (Q02297 whole entry, looked up, the tested form may be a part, canonical isoform): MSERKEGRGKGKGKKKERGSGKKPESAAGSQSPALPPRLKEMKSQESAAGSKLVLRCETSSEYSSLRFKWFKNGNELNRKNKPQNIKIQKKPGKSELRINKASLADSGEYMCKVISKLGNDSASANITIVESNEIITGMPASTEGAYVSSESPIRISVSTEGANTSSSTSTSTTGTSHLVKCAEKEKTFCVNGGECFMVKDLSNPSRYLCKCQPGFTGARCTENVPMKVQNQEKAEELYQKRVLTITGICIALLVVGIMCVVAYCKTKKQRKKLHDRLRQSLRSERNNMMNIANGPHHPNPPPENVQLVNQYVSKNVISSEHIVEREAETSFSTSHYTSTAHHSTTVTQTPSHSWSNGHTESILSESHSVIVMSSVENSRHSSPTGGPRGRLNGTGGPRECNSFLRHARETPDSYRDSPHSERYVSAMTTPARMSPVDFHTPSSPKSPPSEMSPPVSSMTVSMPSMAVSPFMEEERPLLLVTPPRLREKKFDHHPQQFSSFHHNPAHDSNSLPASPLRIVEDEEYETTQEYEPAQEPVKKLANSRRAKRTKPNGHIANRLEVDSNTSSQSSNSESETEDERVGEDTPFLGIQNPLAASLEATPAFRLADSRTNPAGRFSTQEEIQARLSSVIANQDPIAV
Chain of Torsin-1A-interacting protein 2 (Homo sapiens) (Q8NFQ8 whole entry, looked up): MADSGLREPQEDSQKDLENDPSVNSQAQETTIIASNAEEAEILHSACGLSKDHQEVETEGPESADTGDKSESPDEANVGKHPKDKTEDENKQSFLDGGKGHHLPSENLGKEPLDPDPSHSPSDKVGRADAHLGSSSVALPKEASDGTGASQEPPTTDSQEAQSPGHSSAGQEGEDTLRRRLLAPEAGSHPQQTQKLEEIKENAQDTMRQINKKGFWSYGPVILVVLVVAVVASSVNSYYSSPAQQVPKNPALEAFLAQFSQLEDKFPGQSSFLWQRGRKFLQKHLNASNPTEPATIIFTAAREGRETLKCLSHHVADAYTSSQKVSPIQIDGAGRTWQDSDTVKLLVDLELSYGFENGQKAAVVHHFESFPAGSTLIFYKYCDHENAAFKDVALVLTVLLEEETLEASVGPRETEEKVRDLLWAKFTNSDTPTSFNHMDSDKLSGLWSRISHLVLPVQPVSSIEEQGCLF

Turning to `COc1ccc(O[C@H]2C=C[C@@H](c3ccccc3)O[C@@H]2CON=C2[C@H]3CCn4c(=O)n(-c5ccccc5)c(=O)n4[C@H]3[C@H](O)[C@@H]3O[C@H]23)cc1`, the composite z-score is -0.135 in [1]; 0.451 in [2]; -0.0973 in experiment [3]; 0.372 in experiment [4]; 1.24 in [5]; 0.238 in [6]. The composite z-score in experiment [7] was 0.63; in experiment [9], 0.358; in experiment [10], 0.197; in [11], 1.3; in [15] it was 0.86; in experiment [17] it was -0.206. Also, the composite z-score is 0.437 in experiment [18], 0.863 in experiment [19] and 0.0009 in [20]. The z-score was -0.243 (inactive) in experiment [8]; -0.417 (inactive) in [12]; 0.444 (inactive) in experiment [13]; 0.661 (inactive) in experiment [14]; -0.745 (inactive) in experiment [16].

As to `C[C@@H]1NC(=O)[C@@H](C)COC(=O)[C@H](C)NC(=O)[C@@H](C)COC1=O`, the composite z-score was -0.537 in [1]; 0.472 in [2]; -0.121 in experiment [3]; 0.489 in [4]; 0.51 in [5]; -0.292 in experiment [6]. Besides, the composite z-score in [7] was 1.14; in experiment [9], 0.253; in experiment [10] it was 0.0623; in experiment [11], 0.455; in [15], 1.03; in [17], -0.0186. For the same compound, the values for the composite z-score in experiment [18], in experiment [19] and in experiment [20] were 0.79, -0.0611 and 0.132, respectively. Further, the z-score was -3.49 (inactive) in experiment [8]; -0.335 (inactive) in experiment [12]; -0.924 (inactive) in experiment [13]; -1.94 (inactive) in experiment [14]; -0.0698 (inactive) in [16].

Take `COc1ccc(O[C@H]2C=C[C@@H](c3ccccc3)O[C@@H]2CON=C(C)CCC(=O)OC[C@H]2O[C@H](c3ccccc3)C=C[C@@H]2Oc2ccc(OC)cc2)cc1`: the composite z-score in experiment [1] is 0.0321; in experiment [2], -0.543; in [3], -0.141; in [4] it was 0.0207; in [5] it was -1.5; in experiment [6], -0.496. Moreover, the composite z-score in [7] was -1.1; in experiment [9], -0.677; in experiment [10] it was -0.0994; in experiment [11] it was -2.44; in [15], -1.78; in experiment [17], -0.294. In addition, the composite z-score is -0.769 in experiment [18], 0.0708 in [19] and -0.267 in [20]. Besides, the z-score in experiment [8] was 0.634 (inactive); in experiment [12] it was 0.76 (inactive); in experiment [13] it was 0.91 (inactive); in experiment [14] it was 0.525 (inactive); in experiment [16], -0.0503 (inactive).

Turning to `CON=C1[C@H]2CCn3c(=O)n(-c4ccccc4)c(=O)n3[C@H]2[C@H](O)[C@@H]2O[C@H]12`, the composite z-score in [1] is -0.39; in experiment [2] it was 0.135; in experiment [3], -0.0533; in experiment [4] it was 0.383; in [5] it was 0.41; in experiment [6], 0.0959. The composite z-score in experiment [7] is 0.561; in experiment [9], 0.17; in experiment [10], -0.199; in experiment [11], 0.887; in [15] it was 0.456; in [17], -0.205. The composite z-score in experiment [18] was 1.02; in [19] it was 0.646; in experiment [20], -0.177. Moreover, the z-score in [8] was -1.17 (inactive); in [12], -1.57 (inactive); in experiment [13], -1.81 (inactive); in experiment [14] it was 2.3 (inactive); in experiment [16], -0.114 (inactive).

Turning to `O=C(NN=C1C[C@@H](O)[C@@H](O)[C@@H]2[C@@H]3C(=O)N(C[C@@H]4CCCO4)C(=O)[C@@H]3CC[C@@H]12)OCc1ccccc1`, the composite z-score in experiment [1] is -0.51; in [2], 2.32; in experiment [3] it was -0.173; in [4], -0.522; in experiment [5], -0.122; in [6] it was -0.802. Moreover, the composite z-score was 0.631 in experiment [7]; -0.0104 in experiment [9]; -0.0994 in experiment [10]; 1.04 in experiment [11]; -0.0366 in experiment [15]; -0.27 in [17]. For the same compound, the composite z-score was 0.907 in [18], 0.208 in experiment [19] and -0.0947 in [20]. Besides, the z-score is -0.891 (inactive) in [8]; -1.74 (inactive) in experiment [12]; -0.199 (inactive) in experiment [13]; -0.655 (inactive) in [14]; -0.202 (inactive) in [16].
